Assay results published in PubChem BioAssay AID1159580 (chemical genetic matrix, 2015).
About 2,000 (36%) of roughly 5,500 compounds were called active. Another 18% or so got no clear call; they are omitted. Rule as the data show it: active = normalized growth mostly below about 0.91 (no sharp cut-off); inconclusive = no clear call, values can overlap the other calls; inactive = mostly above about 0.92. This is one part of the list.

Assay: chemical genetic growth profiling, strain panel (AID 1159580);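 also: tested at 20 µM; growth read once vehicle control cultures reached saturation at 30 °C; 1 = growth at the plate median or of vehicle wells; lower values mean less growth of the strain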
Details: S. cerevisiae deletion strains, growth OD

Measured: normalized growth

OC(=Cc1nc2ccccc2nc1C=C(O)c1ccc(Cl)cc1)c1ccc(Cl)cc1
inactive: locus YAR019C, strain CDC15, stronger effect = lower value 0.993 | locus YBL105C, strain PKC1, stronger effect = lower value 0.974 | locus YBR135W, strain CKS1, stronger effect = lower value 0.983 | locus YBR136W, strain MEC1, stronger effect = lower value 0.967 | locus YBR160W, strain CDC28, stronger effect = lower value 0.984 | locus YDL017W, strain CDC7, stronger effect = lower value 0.98 | locus YDL028C, strain MPS1, stronger effect = lower value 0.97 | locus YDL101C, strain DUN1, stronger effect = lower value 0.977 | locus YDL108W, strain KIN28, stronger effect = lower value 0.961 | locus YDL132W, strain cdc53, stronger effect = lower value 0.995 | locus YDL214C, strain PRR2, stronger effect = lower value 0.895 | locus YDR052C, strain DBF4, stronger effect = lower value 0.981 | locus YDR054C, strain cdc34, stronger effect = lower value 0.972 | locus YDR226W, strain ADK1, stronger effect = lower value 0.969 | locus YDR477W, strain SNF1, stronger effect = lower value 0.856 | locus YER123W, strain YCK3, stronger effect = lower value 0.85 | locus YER133W, strain GLC7, stronger effect = lower value 0.9 | locus YFL009W, strain cdc4, stronger effect = lower value 0.976 | locus YFL029C, strain CAK1, stronger effect = lower value 0.976 | locus YFR003C, strain YPI1, stronger effect = lower value 0.978 | locus YFR019W, strain FAB1, stronger effect = lower value 0.918 | locus YFR028C, strain CDC14, stronger effect = lower value 0.987 | locus YGR040W, strain KSS1, stronger effect = lower value 0.855 | locus YGR052W, strain FMP48, stronger effect = lower value 0.903 | locus YGR092W, strain DBF2, stronger effect = lower value 0.793 | locus YHR030C, strain SLT2, stronger effect = lower value 0.874 | locus YHR079C, strain IRE1, stronger effect = lower value 0.96 | locus YHR082C, strain KSP1, stronger effect = lower value 0.851 | locus YHR205W, strain SCH9, stronger effect = lower value 0.882 | locus YIL147C, strain SLN1, stronger effect = lower value 0.958 | locus YJL095W, strain BCK1, stronger effect = lower value 0.933 | locus YJL128C, strain PBS2, stronger effect = lower value 0.965 | locus YJL157C, strain FAR1, stronger effect = lower value 0.84 | locus YJR016C, strain ILV3, stronger effect = lower value 0.977 | locus YJR066W, strain TOR1 (second series), stronger effect = lower value 0.852 | locus YJR066W, strain TOR1, stronger effect = lower value 0.889 | locus YKL048C, strain ELM1, stronger effect = lower value 0.868 | locus YKL067W, strain YNK1, stronger effect = lower value 0.871 | locus YKL101W, strain HSL1, stronger effect = lower value 0.8 | locus YKL193C, strain SDS22, stronger effect = lower value 1 | locus YKL203C, strain TOR2, stronger effect = lower value 0.932 | locus YLR113W, strain HOG1, stronger effect = lower value 0.902 | locus YLR133W, strain CKI1, stronger effect = lower value 0.884 | locus YLR403W, strain SFP1, stronger effect = lower value 0.904 | locus YML070W, strain DAK1, stronger effect = lower value 0.855 | locus YMR001C, strain CDC5, stronger effect = lower value 0.992 | locus YMR205C, strain PFK2 (second series), stronger effect = lower value 0.859 | locus YMR277W, strain FCP1, stronger effect = lower value 0.977 | locus YNL006W, strain LST8, stronger effect = lower value 0.982 | locus YNL020C, strain ARK1, stronger effect = lower value 0.851 | locus YNL161W, strain CBK1, stronger effect = lower value 0.983 | locus YNL183C, strain NPR1, stronger effect = lower value 0.921 | locus YNL207W, strain RIO2, stronger effect = lower value 0.966 | locus YNL222W, strain SSU72, stronger effect = lower value 0.982 | locus YNL307C, strain MCK1 (second series), stronger effect = lower value 0.823 | locus YOL078W, strain AVO1, stronger effect = lower value 0.982 | locus YOL136C, strain PFK27, stronger effect = lower value 0.867 | locus YOR061W, strain CKA2, stronger effect = lower value 0.769 | locus YOR119C, strain RIO1, stronger effect = lower value 0.921 | locus YOR231W, strain MKK1, stronger effect = lower value 0.936 | locus YOR329C, strain SCD5, stronger effect = lower value 0.983 | locus YPL031C, strain PHO85, stronger effect = lower value 0.843 | locus YPL153C, strain RAD53, stronger effect = lower value 0.862 | locus YPL204W, strain HRR25, stronger effect = lower value 0.89 | locus YPL209C, strain IPL1, stronger effect = lower value 0.979 | locus YPL256C, strain CLN2, stronger effect = lower value 0.941 | locus YPR025C, strain CCL1, stronger effect = lower value 0.979 | locus YPR106W, strain ISR1, stronger effect = lower value 0.962 | locus YPR111W, strain DBF20, stronger effect = lower value 0.954 | strain NNK1, stronger effect = lower value 0.96 | strain TSCII, stronger effect = lower value 0.989
